About 79,000 compounds went through this panel and 15% of them were active in at least one assay; those are over-represented in the sample as a whole. Unmarked numbers belong to inactive results. The source made the active and inactive calls. Cut-off read from the data, not from the text of the source: active = growth inhibition above about 70%; inactive = the rest.
Assays:
[1] = NCI Yeast Anticancer Drug Screen. Data for the rad50 strain (AID 155);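 note: 0% = growth of vehicle-only cultures of the same strain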; conditions: S. cerevisiae rad50 strain growth inhibition, hits give high values
Summary of the method: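 Cells are treated with compound, grown, and their growth is then scored against vehicle-only cultures of the same repair-deficient yeast strain.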

[2] = NCI Yeast Anticancer Drug Screen. Data for the mec2-1 strain (AID 157); conditions: S. cerevisiae mec2-1 strain, hits give high values
Summary of the method: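 Compounds were applied to mec2-1 yeast cells. Their growth was then compared with that of vehicle-treated cultures to give growth inhibition.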

[3] = NCI Yeast Anticancer Drug Screen. Data for the sgs1 mgt1 strain (AID 161);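 note: 0% = growth of cultures given vehicle only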; conditions: S. cerevisiae sgs1 mgt1 strain, hits give high values
Summary of the method: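 Compounds are added to genetically altered yeast, and growth is compared with cultures given vehicle alone to give percent inhibition.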

[4] = NCI Yeast Anticancer Drug Screen. Data for the cln2 rad14 strain (AID 165);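 note: 0% = growth equal to vehicle treated cultures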; conditions: S. cerevisiae cln2 rad14 strain, hits give high values
Summary of the method: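 Strain: cln2 rad14 yeast, altered in cell cycle control and DNA damage repair. Read-out: growth inhibition vs vehicle.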

[5] = NCI Yeast Anticancer Drug Screen. Data for the bub3 strain (AID 167); conditions: S. cerevisiae bub3 mutant strain, hits give high values
Summary of the method: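 Part of a panel of yeast mutants defective in DNA damage repair or cell cycle regulation. Each strain is grown with compound, and inhibition is calculated relative to solvent-treated cultures.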

[6] = NCI Yeast Anticancer Drug Screen. Data for the mlh1 rad18 strain (AID 175); conditions: S. cerevisiae mlh1 rad18 strain growth inhibition, hits give high values
Summary of the method: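 A repair-deficient yeast strain is exposed to test compound, and growth is scored relative to vehicle-treated controls.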

[7] = at 5.0 µM (retest, dose inferred, filed as 0.5)
[8] = at 50.0 µM (retest, dose inferred, filed as 5.0)

SMILES	growth inhibition [1, 7] [%]	growth inhibition [1, 8]	growth inhibition ([1]; at 50.0 µM)	growth inhibition [2, 7] [%]	growth inhibition [2, 8]	growth inhibition ([2]; at 50.0 µM)	growth inhibition [3, 7] [%]	growth inhibition [3, 8]	growth inhibition ([3]; at 50.0 µM)	growth inhibition [4, 7] [%]	growth inhibition [4, 8]	growth inhibition ([4]; at 50.0 µM)	growth inhibition [5, 7] [%]	growth inhibition [5, 8]	growth inhibition ([5]; at 50.0 µM)	growth inhibition [6, 7] [%]	growth inhibition [6, 8]	growth inhibition ([6]; at 50.0 µM)
O=C1COC(=O)/C1=C\C=C\c1ccccc1	5	55%	95.6% (active)	8	84% (active)	91% (active)	13	78% (active)	99% (active)	1	94% (active)	95.4% (active)	-5	43%	97.2% (active)	2	68%	99% (active)
OCc1cc2c([nH]c3ccccc32)c(C(O)CO)n1 (stereo not given)	-2	-6%	92.9% (active)	0	-3%	94.5% (active)	-2	-3%	94.5% (active)	0	-1%	92.7% (active)	2	-2%	93.3% (active)	1	-4%	-68.3%
CC(=O)Oc1c(Br)cc(Br)cc1Br	4	-4%	9.35%	-5	-34%	6.7%	10	4%	4.5%	2	-2%	1.2%	10	6%	9.1%	13	20%	0.9%
CCCCCCN(S(=O)(=O)c1ccc([N+](=O)[O-])cc1)S(=O)(=O)c1ccc([N+](=O)[O-])cc1	23	48%	66.8%	-105	51%	73.7% (active)	8	48%	71.3% (active)	8	55%	68.7%	32	50%	56.9%	18	48%	73.8% (active)
Cc1ccc(C2SCC(=O)N2c2ccc(-n3c(-c4ccccc4)nc4ccccc4c3=O)cc2)cc1 (stereo not given)	-16	90% (active)	75.3% (active)	-8	55%	67.5%	-10	81% (active)	77.2% (active)	-16	87% (active)	83.2% (active)	-24	74% (active)	72.7% (active)	-8	88% (active)	79.8% (active)
O=C(O)c1ccccc1/C=C1\Cc2ccc3c(c2C1=O)CCCC3	18	18%	81.6% (active)	6	6%	83.1% (active)	6	6%	81.3% (active)	-4	-4%	85.5% (active)	-5	-5%	81.5% (active)	12	12%	79.9% (active)
CC1CCCN(CC(O)CN2CCCc3ccccc32)C1 (stereo not given)	0	32%	97.9% (active)	8	17%	94.5% (active)	2	25%	97.6% (active)	26	33%	94.4% (active)	-7	29%	96% (active)	6	40%	97.5% (active)
Cc1cnc(Sc2c([N+](=O)[O-])ncn2C)nc1	3	8%	71.8% (active)	6	7%	98.2% (active)	3	9%	63.7%	0	7%	41.5%	1	4%	99.5% (active)	-1	3%	80.1% (active)
O=C1C(=O)C2CC3(CC1N2Cc1ccccc1)OCCO3	11	95% (active)	98% (active)	-28	79% (active)	96.5% (active)	36	93% (active)	96.9% (active)	5	43%	95.2% (active)	-10	78% (active)	86.5% (active)	34	94% (active)	95.5% (active)
O=C(CBr)Oc1ccc(-c2cccc(Br)c2)cc1	1	99% (active)	99.7% (active)	6	99% (active)	99.5% (active)	15	100% (active)	99.6% (active)	-14	99% (active)	98.6% (active)	-6	99% (active)	99.6% (active)	4	99% (active)	99.2% (active)

Source: PubChem BioAssay (NCI)
